Laboratory results reported in PMC12136788.
Positions count from the first letter of the chain named. The full ranking holds about 24,000 sequences; the median of “enrichment r” is about 0.99, and the highest 2% start at about 3.7. The list comes from a sample in which the highest values are over-represented; it also holds similar and randomly drawn sequences.

T1: UNK ZnF1-3 (human, UniProt Q9C0B0 31-174)
T1 sequence: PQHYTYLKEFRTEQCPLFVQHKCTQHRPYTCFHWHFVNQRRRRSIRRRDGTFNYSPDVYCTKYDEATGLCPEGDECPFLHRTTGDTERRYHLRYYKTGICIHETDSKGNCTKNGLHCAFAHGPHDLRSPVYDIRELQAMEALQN

B1: chr6:155153589:155153590:+_ENSG00000213079_ENST00000417268|hu_hu|motif|central (ssRNA)
RNA: GGGAGUUCUACAGUCCGACGAUCAGUAACAUUGUCUACGCUUUGUCUUCCAGGAGCUAAAAAAGGUCUUUCUGGUUGACGGAAAAUAUCUCCUGGAGGAAAAGGUCCACGGGGUGGUGGAUGAAGAGCUGAAUCAAGUACCGACAACAGAGGAUUGAGCAUCA
B2: chr1:161298228:161298229:+_ENSG00000143252_ENST00000367975|hu_hu|motif|central (ssRNA)
RNA: GGGAGUUCUACAGUCCGACGAUCCAUGGGAAGAGACCAACUGUAGAUAGUAAUGUGGGGAGACAGAGGACGGUUUGAACCGGUAUUCUUAUUCCAGAACCGCUCCAUCUCUUCUUUGGCCGUGGUUCCCAAAGGAACAGCAUUCAACAGAGGAUUGAGCAUCA
B3: 32561585_32561705_2007_CDS_ENSG00000100852_ENST00000539826|human|control|control (ssRNA)
RNA: GGGAGUUCUACAGUCCGACGAUCUAGUUCUUGGGCAAGGCCAUCCUUCCCUAAAAUAAAAAGGUUAACUUUAUCUAUAUUGGUACUAUCGUGAUAUAAUCUUAAGCGGCCAUGAUCCAACUGUAAAAGACUACUAGCAAGUAACAACAGAGGAUUGAGCAUCA
B4: chr3:139076767:139076768:-_ENSG00000184432_ENST00000507777|hu_mus|motif|central (ssRNA)
RNA: GGGAGUUCUACAGUCCGACGAUCACUUUAAUCAUCCAGAAUAUCUUCAUCCAGAUUAAUGUCUGUUGUGUCAAUAUCCUCGGAUUCCAAGUUAUCCAAAUCAACUUCUAGUUCUAGUAAACUCUUUUCUUCUUUGUGGGUAGUCAACAGAGGAUUGAGCAUCA
B5: chr15:100049815:100049816:+_ENSMUSG00000023026_ENSMUST00000100203|mus_hu|motif|central (ssRNA)
RNA: GGGAGUUCUACAGUCCGACGAUCAAUGAGUUAAUAGAACACUGUCCAGCCAGAUGUUAAAUUUAAAAACGUAUAUCGGGUCGGACUUCAAAUAAAUAAAAAAACUUUAUACAUAAUUACACAGUACUGUAGUUUGAAUUUGACCAACAGAGGAUUGAGCAUCA
B6: chr1:58468927:58468928:-_ENSMUSG00000026034_ENSMUST00000148330|mus_mus|mus_mus_mus_hu_False|18_68 (ssRNA)
RNA: GGGAGUUCUACAGUCCGACGAUCAAUUACUGAAAAAGAUGUUCAUUACCUUAGCUAUGUACUUAAUUUAAUAAAGCACCCAAACAAAAUAAACAUGGCAAUAUAAAAAUGUUAAGAAAAUAACUUACUGUACAAAAUAACUUACAACAGAGGAUUGAGCAUCA
B7: chr10:33190432:33190433:-_ENSG00000150093_ENST00000302278|hu_mus|hu_hu_hu_mus_True|28_68 (ssRNA)
RNA: GGGAGUUCUACAGUCCGACGAUCUACAUUUUCCAAACCUGCAUGUGAAUAAAACCCUGGCCACAGAGCCCUAAAGCUACCCUACUGUGACUAAGAUGCUGCUGCUGUUGCAUUCAGGUUGCAAAAUCCGCCUGAGUAGGAUUCCAACAGAGGAUUGAGCAUCA
B8: chr5:38529174:38529175:-_ENSMUSG00000029126_ENSMUST00000031009|mus_mus|FALSE|FALSE (ssRNA)
RNA: GGGAGUUCUACAGUCCGACGAUCGAAAAGCUAAAGUAGCCCUGGCUUACCCAAAAUUACAUUUCACUUUGCCCACUGGCUAAUAAAACAAAACAAAACAAAACAAAAAACCCAAACUGCACCUGCAUUCAGGGCUGUACGUGCCAACAGAGGAUUGAGCAUCA
B9: chr15:100049815:100049816:+_ENSMUSG00000023026_ENSMUST00000100203|mus_mus|motif|central (ssRNA)
RNA: GGGAGUUCUACAGUCCGACGAUCAAUGAGUUAAUAGAACACUGUCCAGCCAGAUGUUAAAUUUAAAAAUGUAUAUCGGACCGGAUUUCAAAUAAAUAAAAAAACCUUUAUACAUAAUUACACAGUACUAUAGUUUGAAUUGGACAACAGAGGAUUGAGCAUCA
B10: chr1:58468927:58468928:-_ENSMUSG00000026034_ENSMUST00000148330|mus_mus|mus_mus_mus_hu_False|68_68 (ssRNA)
RNA: B6 RNA with A118U, A119U, A122C, C123A, U124A, U125A, A126G
B11: chr15:100049815:100049816:+_ENSMUSG00000023026_ENSMUST00000100203|mus_hu|FALSE|FALSE (ssRNA)
RNA: B5 RNA with G77U, G78A, G82U, G83A
B12: chr1:58468927:58468928:-_ENSMUSG00000026034_ENSMUST00000148330|mus_mus|mus_mus_mus_hu_False|1_68 (ssRNA)
RNA: B6 RNA with A118U, A119U, A122C, C123A, U124A, U125A, A126G, U137A, A138G, U142G
B13: chr1:58468927:58468928:-_ENSMUSG00000026034_ENSMUST00000148330|mus_mus|mus_mus_mus_hu_False|28_68 (ssRNA)
RNA: GGGAGUUCUACAGUCCGACGAUCAAUUACUGAAAAAGAUGUUCAUUACCUUAGCUAUGUACUUAAUUUAAUAAAGCACCCAAACAAAAUAAACAUGGCAAUAUAAAAAGCUAUACAAUUUACAAAGCUGUACAAAAUAACUUACAACAGAGGAUUGAGCAUCA
B14: chr5:38529146:38529147:-_ENSMUSG00000029126_ENSMUST00000031009|mus_mus|FALSE|FALSE (ssRNA)
RNA: GGGAGUUCUACAGUCCGACGAUCAGAAAAGCUAAAGUAGCCCUGGCUUACCCAAAAUUACAUUUCACUUUGCCCACUGGCUAAUAAAACAAAACAAAACAAAACAAAAAACCCAAACUGCACCUGCAUUCAGGGCUGUACGUGCAACAGAGGAUUGAGCAUCA
B15: chr1:58468927:58468928:-_ENSMUSG00000026034_ENSMUST00000148330|mus_mus|mus_mus_mus_hu_False|58_68 (ssRNA)
RNA: B13 RNA with C78U, C80U, C84A, G109U, C110G, A112U, U113A, C115G

Target: T1, UNK ZnF1-3
Assay: nsRBNS (natural sequence RNA bind-n-seq); RBNS binding buffer (assumed for nsRBNS): 25 mM Tris pH 7.5, 150 mM KCl, 3 mM MgCl2, 0.01% Triton X-100, 500 ug/ml BSA, 20 U/ml SUPERase-In, 4 C; UNK is unkempt and MSI1 is Musashi-1; names of the RNAs are library labels; protein concentration not given here; high values mean tight binding

| Binder | binding signal [enrichment R] |
| --- | --- |
| B1 | 0.663 |
| B2 | 1.08 |
| B3 | 1.31 |
| B4 | 0.449 |
| B5 | 4.96 |
| B6 | 3.68 |
| B7 | 1.01 |
| B8 | 1.5 |
| B9 | 2.23 |
| B10 | 1.87 |
| B11 | 1.95 |
| B12 | 1.68 |
| B13 | 0.868 |
| B14 | 4.49 |
| B15 | 3.76 |
